KDM5B inhibitor: Primary screen for KDM5B Histone Demethylases FDH-coupled qHTS; 220,000 tested, 2.6% active; Potency, µM (series often up to 57.7 µM), most hits filed as inhibitors; KDM5B demethylase, FDH-coupled NADH fluorescence (FDH is formaldehyde dehydrogenase); Lysine-specific demethylase 5B (Homo sapiens), Q9UGL1; AID 1347165, 2019; active = well fitted inhibition curve with a large enough effect; also: 0% is about no effect; nearly all actives have a fitted effect of over 70% in size
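KDM5BΔAP (200 nM final) in 50 mM HEPES pH 7.5, 0.01% Tween-20 was preincubated 10 min at RT with compound over a concentration range. Substrate mix (H3K4me3 12.5 µM, α-KG 25 µM, Fe²⁺, ascorbate, NAD⁺, FDH) was added, and NADH fluorescence change over 30 min gave dose-response curves.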
Numbers without * were called inactive; i = inactive. Shown is part of a subset that was picked to be rich in hits. Potency is read from the fitted curve at half-maximal effect.

SMILES	KDM5B inhibitor
Cc1[nH]nc2ncc(C=O)cc12	i
COc1ccc(CN2CCC[C@H]2c2nc(-c3cncnc3N)no2)cc1	i
Cc1cn2nc(C(=O)NCc3ccc(C(C)C)cc3)cc2c(N2CCSCC2)n1	14.1µM*
O=C(c1ccc(F)c(Cl)c1)N1CCC2(CC1)CN(C1CCC1)CC2CO (stereo not given)	i
N#Cc1cccc(-c2cn3c(n2)N(C(=O)c2ccncc2)CCC3)c1	20µM*
O=S(=O)(NCCc1ccc(-n2cccn2)cc1)c1ccccc1	i
O[C@H]1[C@H](NCc2ccncc2)[C@H]2CO[C@H](O2)[C@@H]1N1CCN(c2ccccc2)CC1	22.4µM*
COc1ccccc1NC1(c2nnnn2-c2c(C)cccc2C)CCCC1	i
CC(C)N(C)Cc1ccc(-c2nc(-c3cccnc3)cc(=O)[nH]2)cc1	i
Cc1ccc(NC(=O)C2C3CC/C=C\CC/C=C/CCC32)cc1C (stereo not given)	i
O=S(=O)(N[C@H]1CO[C@H]2[C@@H]1OC[C@@H]2n1nnnc1-c1ccccc1)c1cccc2cccnc12	i
Cc1ccc(-c2ccc3nnc(CNC(=O)c4ccco4)n3n2)cc1	31.6µM*
COc1ccc(C(=O)NC2CCN(c3cnn(C)c(=O)c3)CC2)cc1OC	i
COc1ccc(N2CCN(c3ncccc3-c3nc(-c4ccccc4C)no3)CC2)cc1	i
Cc1cccc2nc(C(=O)N3CCCC(c4[nH]ncc4-c4ccccc4)C3)cn12 (stereo not given)	i
CCc1noc(-c2cccn3c(CNC(=O)Cc4ccc(F)cc4)nnc23)n1	28.2µM*
Cc1ccc(S(=O)(=O)N2CCCN(C(=O)CN3CCOCC3)C2c2ccccc2)cc1 (stereo not given)	i
CCNc1ncc(C(=O)NC2CC(c3nnc(CO)n3CC)C2)cn1 (stereo not given)	25.1µM*
Cn1cccc1CN1CCCC2(C1)C(=NC1CCCC1)NC(=O)N2c1cccnc1 (stereo not given)	i
O=C(CCn1cncn1)N1CCC(c2cc(-c3ccccc3Cl)n[nH]2)CC1	i
O=C(NCCCN1CCOCC1)c1ccc2c(=O)n(Cc3ccccc3)c(=S)[nH]c2c1	i
COc1ccc(SCCNC(=O)C2NCCc3[nH]cnc32)cc1 (stereo not given)	i
CC(C)(C)CCNC(=O)c1cc(C2CC2)nc2ccccc12	i
O=C(c1ccccc1F)N1CCN(C(=O)c2nnn3c2COC(c2ccccc2)C3)CC1 (stereo not given)	i
N#Cc1cccc(NC(=S)O[C@@H]2CO[C@H]3[C@@H]2OC[C@@H]3n2nnnc2SCc2ccco2)c1	15.8µM*
SMILES	KDM5B inhibitor
COc1ccc(COC(=O)C2=C(C)NC(=O)CC2c2cc3c(cc2Br)OCO3)cc1 (stereo not given)	i
COCCn1c(SCC(=O)Nc2ccc(C)cc2Br)nc2ccsc2c1=O	i
COC(=O)c1ccc(/C=N/Nc2ccc(S(N)(=O)=O)cc2[N+](=O)[O-])cc1	i
CN1CCOc2c(C(=O)NCCN3CCNC3=O)cc(-c3ccc(O)c(F)c3)cc21	35.5µM*
COCCOc1ccc(C(=O)NC(C)(C)C)cc1Br	i
COC(=O)c1cc(F)ccc1NC(=O)N1CCc2[nH]cnc2C1c1ccc(Cl)cc1 (stereo not given)	i
O=C(c1ccoc1)N1CCC(c2noc(C3CC3)n2)C1 (stereo not given)	i
COc1ccc(S(=O)(=O)N2CCC(C(=O)Nc3ccccc3F)CC2)c2cccnc12	i
Cc1ccc(-c2ncc3c(n2)OCCN(c2ccccc2)C3=O)cc1F	i
CC(=O)NC1(C)CCCN(Cc2ccc(Oc3ccccc3)cc2)C1 (stereo not given)	i
O=C(CCNC(=O)N1CCN(C(=O)c2cc3ccccc3[nH]2)CC1)N1CCCC1	i
Cc1cc2cccc(-c3nc(C4CCOC4)no3)c2o1 (stereo not given)	22.4µM*
Cc1ccsc1C(=O)NC1CCc2nn(CC3CC3)c(=O)n2CC1 (stereo not given)	i
COc1ccc([C@H]2C[C@@H](O)[C@@H](O)[C@@H]2NCc2ccc(OC)nc2)cc1	i
O=C1[C@@H]2C[C@@H](CN2C(=O)C2CCOCC2)Oc2ccccc2N1Cc1ccccn1	i
Cc1cc(C[C@@H]2COC[C@@H]2NC(=O)Cn2ncc3ccccc32)on1	i
Cc1nnc(-c2cc(-c3cccc(O)c3)ccn2)n1CCc1ccccc1	i
Fc1ccc(Nc2ncnc3onc(-c4ccc(Cl)cc4)c23)cc1	i
N#Cc1ccc(C(=O)N2CCC(n3cc(-c4nc(C5CC5)no4)nn3)C2)cc1 (stereo not given)	i
COc1ccc(CC(=O)Nc2nonc2-c2ccc(Br)cc2)cc1	i
Cc1cccc(OCC(=O)N/N=C/c2cccc(O)c2)c1	i
CC(C)CCn1nc(C(=O)NCc2ccc(F)cc2)c2ccccc2c1=O	i
CCCn1c(SCc2ccccc2Cl)nc2c1c(=O)[nH]c(=O)n2C	i
O=C(Cc1cccs1)Nc1cccc2c1CCCC2	i
COc1ccc(C(=O)N2CC[C@H](CO)[C@H](NC(=O)C3CC3)C2)c(OC)n1	i
Cc1ccc(C)c(NC(=O)Cn2c(=O)n(-c3ccc(F)cc3)c(=O)c3c2cc(C)n3C)c1	i

Screening data deposited in PubChem by National Center for Advancing Translational Sciences (NCATS).
